Reference: PubChem BioAssay AID686971 (National Center for Advancing Translational Sciences (NCATS), 2013)
Screen size: about 360,000 compounds; about 7,500 (2.1%) were called active. Another 8% or so got no clear call; they are omitted. The sample as a whole holds a higher share of actives than the screen did. Values without a mark were called inactive. Calls come from the whole dose curve; as a rule, active = well fitted cell-killing curve with a large enough effect; inconclusive = small, poorly fitted or top-dose-only effect, or effect the other way, or another doubt; inactive = no such curve, though single readings can be large or run the other way.

Test: qHTS for induction of synthetic lethality in tumor cells producing 2HG: qHTS for the HT-1080-IDH1KD cell line;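 for activity, negative = toxicity: 0% = DMSO wells and -100% = cell-free medium wells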
Details: HT-1080 IDH1 knockdown viability, ATP luminescence, 48 h; series mostly up to 46.1 µM; activity, negative = toxicity: at the top concentration
How it was run: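 HT-1080-IDH1KD cells (IDH1 knocked down), 750/well in RPMI with 5% FBS, treated with compound 48 h at 37 degrees C. Viability by CellTiter-Glo luminescence, normalised to DMSO and no-cell wells; concentration-response curves classed.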
Potency is the fitted concentration of half-maximal effect.

| Compound | activity, negative = toxicity | Potency |
| --- | --- | --- |
| NS(=O)(=O)c1ccc(CCNc2nc(C(F)(F)F)nc3ccccc23)cc1 | -22.2% |  |
| CCOC(=O)C1=C(c2ccc(OC)cc2)C(=O)c2ccccc2C1=O |  | 7.31 µM (active) |
| Cc1sc2ncnc(SCC(=O)NC3CCS(=O)(=O)C3)c2c1C (stereo not given) | -2.68% |  |
| COC(=O)c1ccccc1N=NNc1ccc([N+](=O)[O-])cc1 | 5.48% |  |
| CCC(C)N(C(=O)CSc1nnnn1-c1ccccc1OC)C1CCS(=O)(=O)C1 (stereo not given) | 2.01% |  |
| CN(C)CCOCCOc1ccc(Cl)c2ccccc12 |  | 20.6 µM (active) |
| C[C@@H]1CN([C@@H](C)CO)C(=O)c2c(c3ccccc3n2C)-c2ccccc2CO[C@H]1CN(C)C(=O)C1CC1 | 4.26% |  |
| COc1cc(CNc2ncnc3c2ncn3[C@H]2CN(Cc3cccs3)C[C@@H](CO)O2)cc(OC)c1OC | -13.4% |  |
| C[C@H]1CN([C@@H](C)CO)C(=O)CCCn2nncc2CO[C@@H]1CN(C)Cc1ccc(Oc2ccccc2)cc1 | -5.96% |  |
| CC(=O)N/N=C(\C)c1ccc(Br)cc1Br | 0.294% |  |
| COc1cccc(CN(C)C(=O)CC[C@H]2O[C@@H](n3cnc4c(NC(=O)c5ccccc5)ncnc43)[C@H](O)[C@@H]2O)c1 | 13.1% |  |
| O=C(CCCn1c(=O)[nH]c2cc(Cl)ccc2c1=O)NCCN1CCN(c2ccccc2)CC1 | -1.58% |  |
| COc1ccc(CCn2c3c(c(=O)[nH]c2=S)CN(C(C)C)CN3)cc1OC | -12.1% |  |
| Cc1c(NC(=O)COC(=O)/C=C/c2cccc(F)c2)c(=O)n(-c2ccccc2)n1C | 0.173% |  |
| O=C1NC[C@H](CCCCN2C[C@H](Cc3ccc(O)cc3)N(CC3CCCCC3)C(=O)C2=O)N(CCc2ccccc2)C1=O | 8.08% |  |
| COCCNC(=O)C1CCCN(Cc2ccccc2Cl)CC1 (stereo not given) | 1.46% |  |
| CNC(=O)c1ccc(CN(C)C(=O)c2cc(C3CC3)nc3c2cnn3C(C)C)cc1 | -15.6% |  |
| O=C(COC(=O)c1ccncc1)c1ccccc1 | 20.6% |  |
| C/C(=N/Nc1ccc(Cl)cc1)c1cnnc(-c2ccccc2)n1 | 9.94% |  |
| CCOC(=O)[C@]12CCCC=C1N(Cc1ccc3c(c1)OCO3)C(=O)[C@H](CC(=O)N1CCN(C(=O)c3ccco3)CC1)C2 | 7.52% |  |
| CC(=O)N1C[C@@H](CO)[C@@H](N(C)C(=O)c2ccco2)C[C@H]1c1ccccc1 | -2.1% |  |
| CCOc1ccccc1CNS(=O)(=O)c1cc(-c2cc(C)no2)ccc1C | -19.8% |  |
| Cc1nc(C(F)(F)F)ccc1C(=O)N1CCC1(C)C(=O)NS(=O)(=O)c1ccccc1 (stereo not given) | 6.16% |  |
| O=C(CC[C@H]1O[C@@H](n2ccc(=O)[nH]c2=O)[C@H](O)[C@@H]1O)N[C@H](Cc1ccccc1)C(=O)NCCCN1CCCC1=O | -0.192% |  |
| CC(C)N1C(=O)c2ccccc2NC(=O)C1C(=O)NCc1cccs1 (stereo not given) | 25.2% |  |

| Compound | activity, negative = toxicity | Potency |
| --- | --- | --- |
| OCCC#Cc1ccc(N2C(c3ccsc3)=Cc3ccc(F)cc3C2c2c[nH]c3ccccc23)cc1 (stereo not given) |  | 25.9 µM (active) |
| CCC(C(=O)OCC(=O)Nc1ccccc1-c1ccccc1)c1ccccc1 (stereo not given) | 3.86% |  |
| COc1ccc(-n2nc3c(N4CCC(C(=O)NCc5ccccc5)CC4)nnc(C)c3c2C)cc1 | -28.5% |  |
| CCc1nc2c(OCc3ccc(C(=O)OC)cc3)cccn2c1N(C)C(=O)C(C)C | -1.16% |  |
| CCC(=O)N1Cc2cc(C(=O)NCc3cccc(F)c3)nc(-c3cccc(C4=CCCC4)c3)c2[C@H]1CCO | -24.6% |  |
| CCc1ccc(NC(=O)Cn2nnc(C(=O)NCc3ccc(OC)cc3)c2N)cc1 | -1.58% |  |
| CCOC(=O)[C@]12CCCC=C1N(CCC1=CCCCC1)C(=O)[C@H](CC(=O)N1CCOCC1)C2 | -6.31% |  |
| O=C(COC(=O)c1cccc(Cl)c1Cl)NC1CCCCCC1 | 9.61% |  |
| COc1cccc2c1C(=O)c1c(O)c3c(c(O)c1C2=O)CC(O)(C(C)=NNC(=O)c1ccc(Cl)c(Cl)c1)CC3OC1CC(N)C(O)C(C)O1 (stereo not given) |  | 1.16 µM (active) |
| CC(C)(O)C#Cc1ccc(CN2CCC(CO)(CCc3ccccc3)CC2)cc1 | -15% |  |
| CC1=NNC(=O)C1CCC(=O)N/N=C(\C)c1ccc(Cl)cc1 (stereo not given) | 0.912% |  |
| CCCOc1ccc(C2NC(=O)NC(c3ccccc3)=C2C(C)=O)cc1OCC (stereo not given) | -22.4% |  |
| Cc1ccc(OCC(=O)Nc2ccc(N3CCN(C(=O)c4ccco4)CC3)cc2)c(C)c1 | -11.4% |  |
| COc1cc2nnn(-c3ccncc3)c2cc1OC | 9.52% |  |
| COc1ccc(-c2nc(N)ncc2-c2ccc(Cl)cc2)c(O)c1 | -6.82% |  |
| O=CNc1cc(-c2ccc(C(=O)N3CCOCC3)cc2)cn2c(-c3ccc(F)cc3)cnc12 |  | 13 µM (active) |
| CCOC(=O)N(C)c1c(CC)nc2c(OCc3ccccc3C(=O)OC)cccn12 | -3.5% |  |
| Cc1ccc(NNC(=O)C2CCC2)cc1C |  | 7.31 µM (active) |
| Cc1nnc(NC(=O)c2ccc3nccnc3c2)s1 | 18.6% |  |
| CN(C)CCCOc1ccc(-c2ccc3nccn3c2)cn1 | 2.09% |  |
| CC1(C(=O)NS(=O)(=O)C2CC2)CCCN(C(=O)CSc2ccccc2)C1 (stereo not given) | 7.52% |  |
| COC(=O)C[C@@H]1C=C[C@@H](NC(=O)c2ccc3c(c2)OCO3)[C@@H](CO)O1 | 23.1% |  |
| CCN1/C(=C/c2ccc3ccc(C)cc3[n+]2CC)Sc2ccccc21 |  | 20.6 µM (active) |
| O=[N+]([O-])c1cccc(C=NN=Cc2ccccc2O)c1 | 7.79% |  |
| C/C(=N\NC(=O)Cc1ccc(Cl)cc1)c1ccccn1 |  | 2.51 µM (active) |
